Compounds with a hit are over-represented: about 2.8% of the library has one in this group of screens.
MsrA act – bovine MsrA enzyme activators, primary screen, biochemical, absorbance, HTS; purified bovine MsrA, absorbance read-out; activation, % at 10.6 µM; 360,000 compounds, 0.3% hits; AID 602163, 2012; in the data active = activation above about 7.5%;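 also: 0% = vehicle and 100% = reference activator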
HGIII-sPLA2 inh – human group III sPLA2 inhibitors, primary screen, biochemical, QFRET, BODIPY PC-A2 liposome substrate; QFRET BODIPY PC-A2 liposome hydrolysis, fluorescence; AID 743126, 2013; inhibition, % at 12.2 µM; 370,000 compounds, 0.56% hits; Group 3 secretory phospholipase A2 (Homo sapiens), Q9NZ20;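 active = inhibition above mean plus 3 SD of compounds lying within the high and low control bounds, cut at about 19% in these data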;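 also: 0% = median of test compound wells and 100% = no enzyme DMSO wells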
Target sequence (Q9NZ20 whole entry, looked up): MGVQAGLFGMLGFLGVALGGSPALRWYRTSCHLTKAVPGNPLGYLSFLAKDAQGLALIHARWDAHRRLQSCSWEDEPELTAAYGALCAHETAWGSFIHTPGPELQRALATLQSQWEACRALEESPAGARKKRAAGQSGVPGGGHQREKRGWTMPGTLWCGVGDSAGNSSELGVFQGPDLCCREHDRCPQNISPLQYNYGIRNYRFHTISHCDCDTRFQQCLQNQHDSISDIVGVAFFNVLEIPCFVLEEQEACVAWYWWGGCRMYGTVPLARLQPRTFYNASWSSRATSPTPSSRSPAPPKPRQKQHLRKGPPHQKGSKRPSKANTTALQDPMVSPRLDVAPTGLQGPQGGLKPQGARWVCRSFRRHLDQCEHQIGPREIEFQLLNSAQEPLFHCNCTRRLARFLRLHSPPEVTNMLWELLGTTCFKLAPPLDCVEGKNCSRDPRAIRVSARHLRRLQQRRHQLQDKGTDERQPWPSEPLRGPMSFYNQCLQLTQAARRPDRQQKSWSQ
rCAG RNA binder – binders of r(CAG) RNA repeats, primary screen, biochemical, fluorescence; r(CAG) RNA repeat, TO-PRO-1 dye displacement fluorescence; inhibition, % at 3 µM; 370,000 compounds, 1.3% hits;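 active = inhibition above the plate cutoff, the mean of all test compounds on that plate plus 3 SD, cut at about 35% in these data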;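 also: 0% = DMSO alone and 100% = 100 µM mitoxantrone as full dye displacement; higher means more dye released from RNA so lower well fluorescence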
MsrA inh – bovine MsrA enzyme inhibitors, primary screen, biochemical, absorbance, HTS | inhibition, % at 15.5 µM | Methionine sulfoxide reductase A (Bos taurus) | 360,000 compounds, 0.75% hits | purified bovine MsrA, absorbance read-out | AID 651718, 2012; in the data active = inhibition above about 4.5%;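 also: 0% = vehicle wells with enzyme and 100% = reference inhibitor wells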
rCAG binder conf – small molecules binding CAG repeat RNA – biochemical, fluorescence, confirmation; shares compounds with rCAG RNA binder; r(CAG) RNA repeat, TO-PRO-1 dye displacement fluorescence; inhibition, % at 3 µM; 4,300 compounds, 70% hits; AID 652065, 2013;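 active = inhibition above a per-plate cutoff, the mean inhibition of sample wells plus 3 SD, cut at about 35% in these data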;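 also: loss of TO-PRO-1 fluorescence as compound displaces dye from 1x1 AA loop RNA; 0% = DMSO only wells and 100% = 100 µM mitoxantrone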
dCAG dye counter – displacement of TO-PRO-1 from CAG DNA duplex, counter-screen for rCAG RNA repeat binder project, biochemical, fluorescence, TO-PRO-1 dye, d(CAG) DNA oligo. shares compounds with rCAG RNA binder. d(CAG) DNA oligo TO-PRO-1 dye displacement. inhibition, % at 3 µM. 4,300 compounds, 94% hits. AID 652068, 2013;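 active = inhibition above its plate's cutoff, the mean test-well inhibition plus 3 SD, cut at about 4.8% in these data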;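 also: 0% = DNA dye mix with DMSO and 100% = 100 µM mitoxantrone; hits displace the dye from DNA and so lower well fluorescence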
Numbers without * were called inactive; / = no result given.

SMILES | MsrA act | HGIII-sPLA2 inh | rCAG RNA binder | MsrA inh | rCAG binder conf | dCAG dye counter
N#C/C(=N\Nc1cccc(Cl)c1)C(=O)c1ccccc1 | -13.0 | -75.6 | 72.5* | 0.8 | 43.5* | 11.0*
Cc1cc(NS(=O)(=O)c2ccc(NC(=O)COc3c(C)cc(Br)cc3C)cc2)no1 | -2.2 | -51.7 | 71.1* | -0.6 | 63.2* | 25.5*
COc1c(O)cc2oc(-c3ccc(O)cc3)cc(=O)c2c1O | 0.0 | 3.5 | 8.4 | 2.6 | / | /
CCCCn1c(N)c(N(CCC(C)C)C(=O)c2ccc(C)o2)c(=O)[nH]c1=O | -6.2 | 3.4 | -0.6 | 0.0 | / | /
CCCC(=O)N1CCC1(C)C(=O)Nc1ccccc1C(C)(C)C (stereo not drawn) | -1.6 | 1.1 | 1.5 | -0.4 | / | /
CCSc1nc(-c2ccco2)ccc1C#N | -0.6 | 16.6 | 56.0* | 2.3 | 11.4 | 8.6*
O=C(NC(=S)Nc1ccc(Cl)c(C(=O)O)c1)c1ccc(OCc2ccccc2)cc1 | -1.9 | -25.1 | 68.5* | 1.8 | 62.1* | 25.4*
O=C(C1COc2ccccc2O1)N1CCN(c2ccccc2)CC1 (stereo not drawn) | -6.5 | -1.7 | -5.2 | 0.6 | / | /
O=C(Nc1ccc([N+](=O)[O-])cc1)Nc1nc(-c2ccc(Cl)s2)cs1 | -3.6 | -5.7 | 51.5* | 0.8 | 68.5* | 48.0*
CCN1C(=O)c2ccccc2S(=O)(=O)c2ccc(C(=O)NCCCN(CC(C)C)CC(C)C)cc21 | -0.8 | 9.1 | -5.7 | -0.2 | / | /
CC(Oc1ccc(Cl)cc1Cl)C(=O)NC1=NN(c2ccccc2)C(=O)C1 (stereo not drawn) | -7.4 | -13.9 | 57.7* | -0.1 | 53.5* | 24.9*
Cc1nn(-c2ccccc2)c(Cl)c1/C=C1\SC(=S)NC1=O | -9.7 | -18.2 | 64.6* | 4.2 | 64.3* | 17.8*
Cc1nc(N2CCOCC2)[nH]c(=O)c1[N+](=O)[O-] | -1.2 | 1.0 | 1.1 | 2.3 | / | /
CC(C)NS(=O)(=O)c1ccc(CCC(=O)Nc2ccc3c(c2)OCCO3)cc1 | -0.7 | -2.1 | -4.9 | -0.8 | / | /
CCN(CC)C(=O)CC[C@H]1CC[C@]2(CCCN(C(=O)c3cccnc3)C2)O1 | / | 2.1 | -0.2 | / | / | /
Cc1ccc2nc(N3C(=O)C(O)=C(C(=O)c4ccc(C)o4)C3c3cccc(O)c3)sc2c1 (stereo not drawn) | -2.7 | -19.9 | 69.5* | 0.5 | 69.3* | 32.6*
CN(C)c1ccc(/C=C(/NC(=O)c2ccccc2)C(=O)N/N=C/c2ccc([N+](=O)[O-])c(O)c2)cc1 | -6.9 | -17.1 | 67.0* | 3.9 | 61.8* | 26.3*
COc1ccc(/C=C(\C)C(=O)c2c(C)cc(C)[nH]c2=O)cc1 | -3.9 | -1.9 | -2.1 | 2.7 | / | /
COc1cccc(N2CCN(S(=O)(=O)c3ccc4c(c3)NC(=O)CS4)CC2)c1 | 2.5 | -17.7 | 1.6 | -0.5 | / | /
Cc1ccc(-n2[nH]c(C)c(C=Nc3ccc(S(=O)(=O)Nc4nccs4)cc3)c2=O)cc1C | -3.0 | -10.0 | 56.1* | 0.4 | 75.4* | 38.0*
COc1ccc(-c2nc3c(c(SCC(=O)Nc4cccc(O)c4)n2)Cc2c(CO)cnc(C)c2O3)cc1 | -8.5 | 6.0 | 57.8* | 0.9 | 25.2 | 15.8*
Cc1cccnc1N=O | / | 9.3 | 1.3 | 0.5 | / | /
COc1cccc(/C=N/NC(=O)CNC(=O)/C=C\c2ccccc2)c1O | -3.3 | -19.7 | 4.7 | 0.3 | / | /
Cc1ccc(NC(=S)NNc2ccc([N+](=O)[O-])cc2S(=O)(=O)Nc2ccccc2C(=O)O)cc1C | -6.0 | 0.0 | 91.1* | 0.3 | 93.5* | 70.3*
O=[N+]([O-])c1ccc(N/N=C/c2ccccc2O)cc1 | -3.6 | -7.1 | 27.1 | 0.8 | / | /
O=C(O)c1ccccc1NS(=O)(=O)c1ccc(NNC(=S)Nc2ccc(OC(F)F)cc2)c([N+](=O)[O-])c1 | -0.6 | -28.5 | 101.0* | 3.1 | 95.2* | 80.3*
Cc1ccccc1OCC(=O)N/N=C/c1sc(=O)n(Cc2cccc(C(=O)O)c2)c1Cl | -4.7 | -29.3 | 46.2* | 2.7 | 39.7* | 10.5*
O=S(=O)(c1ccc(F)c(F)c1)N1CCN(S(=O)(=O)c2cccs2)CC1 | -4.3 | 4.1 | -1.8 | -0.6 | / | /
